# Measurements from PubChem BioAssay (NCATS).
# Records with an inconclusive call do not appear. A number with no mark means an inactive call. Calls follow the shape of the dose curve; as a rule, active = well fitted cell-killing curve with a large enough effect; inconclusive = small, poorly fitted or top-dose-only effect, or effect the other way; inactive = no such curve, though single readings can be large or run the other way.
# Test: qHTS assay to identify small molecule inhibitors of chordoma cells - UCH-1 (AID 1259355); also: nearly all actives have a fitted effect of over 55% in size
# Conditions: UCH-1 chordoma viability, CellTiter-Glo, 48 h, combination, with auranofin plus four topoisomerase inhibitors; series mostly up to 46.1 µM; activity, negative = inhibition: at the top concentration
# Procedure, shortened: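 Seed 800 cells per well; incubate overnight at 37 C, 5% CO2. Add test compounds (15 concentrations), then the auranofin–topoisomerase-agent combination. Incubate 48hr, add CellTiter-Glo, wait 30min, read luminescence.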
# % is scaled to controls: 0 for no effect and ±100 for the full control effect.
row,SMILES,"activity, negative = inhibition"
1,CN(C)CCN1C(=O)c2ccccc2N(C)c2ccccc21,-5.43%
2,NCCNc1cccc2ccccc12,-18.7%
3,CCCCCCCC/C=C\CCCCCCCCN,15.5%
4,COc1ccc2c(c1)c1c3n2CCN(C)C3=NCC1,-10.6%
5,Cc1c(-c2ccccc2)oc2c(C(=O)OCCN3CCCCC3)cccc2c1=O,-12.1% [at 20.6 µM]
6,CC[N+](C)(CC)CCOC(=O)C(O)(c1ccccc1)C1CCCCC1 (stereo unspecified),-1.56%
7,CC(=O)N[C@@H](CCC(=O)O)C(=O)O,-17.6%
8,Cc1cc(NS(=O)(=O)c2ccc(N)cc2)nc(C)n1,-21.3%
9,O=C(O)C1(C(=O)O)CCC1.[NH2-].[NH2-].[Pt+2],-16.5%
10,CC1(COc2ccc(CC3SC(=O)NC3=O)cc2)CCCCC1 (stereo unspecified),-0.681%
11,Cc1ccc(S(=O)(=O)NC(=O)NC2CCCC2)cc1,-8.41%
12,CCOc1cc(OCC)c(C(=O)CCC(=O)O)cc1OCC,-6.19%
13,COc1ccc(/C=N/NC(=O)c2ccncc2)cc1OC,-10.5%
14,N=C(N)N1CCc2ccccc2C1,-7.18%
15,Cc1cc(C)cc(OCC2CNC(=O)O2)c1 (stereo unspecified),11%
16,CC(C)(C)NC[C@H](O)COc1cccc2c1CCCC2=O,10.9% [at 20.6 µM]
17,O=C(Nc1cccc(C2=NCCN2)c1)Nc1cccc(C2=NCCN2)c1,6.95%
18,CCCCCCCCCCCCCCCCO,-9.85%

row,SMILES,"activity, negative = inhibition"
1,CCOC(=O)Nc1ccc2c(c1)N(C(=O)CCN1CCOCC1)c1ccccc1S2,-2.93% [at 20.6 µM]
2,NS(=O)(=O)c1cc(C(=O)O)cc(N2CCCC2)c1Oc1ccccc1,-36.3% [at 20.6 µM]
3,CC(CNC1CCCCC1)OC(=O)c1ccccc1 (stereo unspecified),-3.14% [at 20.6 µM]
4,CCCCN1C[C@H](O)[C@@H](O)[C@H](O)[C@H]1CO,-9.48%
5,Cc1cccc(C)c1NC(=O)CN1CCCCCC1,-9.66%
6,CCC(Cc1c(I)cc(I)c(N)c1I)C(=O)O (stereo unspecified),-37.1% [at 20.6 µM]
7,CC(C)CCCC(C)N (stereo unspecified),-2.04%
8,O=C(Nc1ccc([N+](=O)[O-])cc1)Nc1ccc([N+](=O)[O-])cc1,-17.4%
9,C#C[C@]1(O)CC[C@H]2[C@@H]3CCC4=CC(=O)CC[C@@H]4[C@H]3CC[C@@]21CC,-7.56%
10,Cc1cccc(C)c1NC(=O)c1ccccc1C(=O)O,-10.5%
11,CCN(CC)CCOC(=O)C1(c2ccccc2)CCCC1,-1.94%
12,CC1(C)OC[C@@H]2O[C@@]3(C(=O)O)OC(C)(C)O[C@H]3[C@@H]2O1,-9.34%
13,CCCCCCCCCCCCCCCC(=O)O,-15.9%
14,CN1CCN(c2c(F)cc3c(=O)c(C(=O)O)cn4c3c2SCC4)CC1,-0.0148%
15,OC[C@H]1O[C@@H](Oc2ccc(O)cc2)[C@H](O)[C@@H](O)[C@@H]1O,-12.1%
16,CC(=O)Nc1ccc(CC(=O)O)cc1,-11.1%
17,Oc1ccccc1C=NCc1ccccc1,-2.76%
18,CC1CCc2c(N3CCC(O)CC3)c(F)cc3c(=O)c(C(=O)O)cn1c23 (stereo unspecified),-14.8%
